Bioassay records: PubChem BioAssay, several laboratories
Hits are enriched below; roughly 4% of the tested compounds scored in any of these assays.
LMP1 NFkB inh: EBV LMP1-driven NF-kappaB luciferase reporter inhibitors, primary screen, cell-based, luminescence, single point | LMP1-induced NF-kappaB luciferase reporter cells | inhibition, % at 12.5 µM | hit rate 0.69% among 350,000 | AID 504558, 2011; in the data active = inhibition above about 41%
Peg3 promoter: Peg3 promoter-driven luciferase inhibitors, primary screen, cell-based, HeLa, luciferase luminescence; HeLa PEG-Prom luciferase reporter, overnight; inhibition, % at 20 µM; hit rate 1.7% among 360,000; AID 588405, 2011;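 active = inhibition of at least 50% at 20 µM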
HIF-2a block: HIF-2a reporter inhibitors, primary screen, luminescence, 786-0 RCC cells. hit rate 0.72% among 360,000. inhibition, % at 18.8 µM. 786-0 RCC cells HIF-2a reporter, luciferase luminescence, overnight;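 active = inhibition of the luminescence signal of 40% or more relative to plate controls, in a single-dose primary screen at 18.75 µM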
TWEAK Fn14 block: inhibitors of TWEAK-Fn14 signaling, primary screen, luciferase reporter cells, uHTS; TWEAK-stimulated Fn14 reporter cells, luciferase luminescence, 8 h; AID 1159606, 2016; inhibition, % at 10 µM; hit rate 2% among 360,000; in the data active = inhibition above about 50%
MITF TRPM1 inh: inhibitors of MITF-dependent TRPM1 promoter reporter, primary screen, cell-based, SK-MEL-5, single point, luciferase. hit rate 0.83% among 330,000. inhibition, % at 12.5 µM. AID 488899, 2010. SK-MEL-5 TRPM1 promoter luciferase, 24 h;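 active = mean inhibition across replicates of 60% or more, whatever share of single replicates reaches that level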
TROY signal inh: inhibitors of TROY-driven NF-kB signaling, primary screen, Q293 LMP1-TROYcd cells, NF-kB luciferase, uHTS; inhibition, % at 10 µM; hit rate 0.98% among 360,000; AID 1347056, 2019; Q293 LMP1-TROYcd NF-kB luciferase reporter, 4 h;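 active = compounds whose plate-normalised and pattern-corrected inhibition of the luciferase reporter signal at the single screening dose is 50% or more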
Large screens that a line does not name were inactive.

CCOc1ccc(NS(=O)(=O)c2ccc(C(=O)NC3CCC(O)CC3)cc2)cc1 (stereo not given)	none
COc1ccc(CCNC2=C(Cl)C(=O)N(CCc3ccc(OC)c(OC)c3)C2=O)cc1OC	Peg3 promoter 80, TWEAK Fn14 block 51
C[C@@H]1C=C(C(=O)NCc2nc3ccccc3[nH]2)O[C@H](OCCCCO)C1	none
O=C1c2ccccc2[C@@H]2C[C@H]3O[C@H]3CCN12	none
Cc1nc(SCC(=O)Nc2ccc(F)cc2)c(C#N)c(C)c1CC(=O)c1ccc(Br)cc1	Peg3 promoter 91, MITF TRPM1 inh 65
O=C(Nc1ccncc1)C1CC(=O)N(Cc2ccccc2)C1 (stereo not given)	none
Cc1sc2ncnc(N3CCC(C(=O)Nc4nnc(SCc5ccccc5F)s4)CC3)c2c1C	none
Nc1c(S(=O)(=O)c2ccccc2)c2nc3ccccc3nc2n1CCN1CCOCC1	none
CCCC(=O)NC(NC(=S)Nc1ccc(N=Nc2ccccc2)cc1)C(Cl)(Cl)Cl (stereo not given)	TWEAK Fn14 block 76
Cc1cc(C)c(NC(=O)c2cc(S(=O)(=O)N3CCOCC3)ccc2F)c(C)c1	none
CN1/C(=C/c2cc[n+](C)c3ccccc23)C=Cc2ccccc21	LMP1 NFkB inh 47, MITF TRPM1 inh 83
Nc1[nH]c(C(=O)c2ccccc2)c(-c2ccc(Cl)c(F)c2)c1C(=O)NCCc1c[nH]c2ccccc12	none (no result: LMP1 NFkB inh, Peg3 promoter, MITF TRPM1 inh)
COc1ccc2nc(C)cc(Nc3ccc(N4CCN(C)CC4)cc3)c2c1	Peg3 promoter 110.8, MITF TRPM1 inh 97.4
COc1ccc(CC(N)c2csc(NC(=O)c3ccccc3OC)n2)cc1 (stereo not given)	none (no result: LMP1 NFkB inh, MITF TRPM1 inh)
O=C(CSCc1cccc(CSCC(=O)Nc2ccc3ccccc3c2)n1)Nc1ccc2ccccc2c1	TWEAK Fn14 block 67.1
Cc1ccc(C(=O)CCC(=O)OCC(=O)NNC(=O)c2ccc([N+](=O)[O-])cc2)cc1	none
O=c1[nH]c(=O)n(C2CC(O)C(CO)O2)cc1I (stereo not given)	none
CN(C)c1ccc(N=Cc2ccco2)cc1	TWEAK Fn14 block 50.5
COc1ccc(NC(=O)Cn2c([N+](=O)[O-])cnc2C)c(OC)c1	none (no result: MITF TRPM1 inh)
COc1ccccc1/C=C1/C(=O)N(c2ccccc2)N=C1C	HIF-2a block 44.7
CCOC(=O)N1CCN(C(=O)C2CC(=O)N(Cc3ccc(OC)cc3)C2)CC1 (stereo not given)	TWEAK Fn14 block 72 (no result: TROY signal inh)
COc1ccc(C2=C(CN(C)C)C(c3ccccc3)c3ccccc3O2)cc1 (stereo not given)	LMP1 NFkB inh 78
COc1cc2c(-c3ccc(O)cc3)nc3c(c(C)nn3-c3ccccc3)c2cc1OC	Peg3 promoter 76.6
CCn1c2ccccc2nc2cc3c(cc21)c(Cl)c(=O)c1ccccc13	Peg3 promoter 62, HIF-2a block 54 (no result: MITF TRPM1 inh)
CN(C)c1ccc(C2NC(=O)c3ccccc3N2)cc1 (stereo not given)	TWEAK Fn14 block 62
O=C(Nc1c2ccccc2nc2ccccc12)C(Cl)(Cl)Cl	Peg3 promoter 96.4
CC(C)N=c1cc2n(-c3ccc(Cl)cc3)c3ccccc3nc-2cc1Nc1ccc(Cl)cc1	Peg3 promoter 101.5, MITF TRPM1 inh 73.9
CC(=O)c1ccc(S(=O)(=O)N(C)CC(=O)N2CCCCCC2)cc1	none
CCC1CSC(Nc2ccc(C(=O)/C=C/c3ccc(Br)cc3)cc2)=N1 (stereo not given)	TWEAK Fn14 block 57
Cc1ccccc1N=C1SC(CC(=O)Nc2ccc3ccccc3c2)C(=O)N1Cc1ccccn1 (stereo not given)	TWEAK Fn14 block 71.5
CC[C@@H](C)[C@H](NC(=O)OCc1ccccc1)c1nnc([C@@H](NC(=O)OCc2ccccc2)[C@@H](C)CC)o1	none
CC(C)CN1C(=O)c2ccc(C(=O)Nc3ccc(OCC(=O)O)cc3)cc2C1=O	none
Cc1ccc(C(C)(O)CS(=O)(=O)Cc2ccccc2Cl)cc1 (stereo not given)	none
Cn1c(N)c(C(C[N+](=O)[O-])c2ccccc2Cl)c(=O)n(C)c1=O (stereo not given)	TWEAK Fn14 block 99.2
CCN(CC(=O)NCc1cccs1)C(=O)COc1ccc(C(C)=O)cc1	none
Cc1ccc(-n2cc(CNCC3CC(=O)N(C4CC4)C3)c(-c3cccc(C)c3)n2)cc1 (stereo not given)	TROY signal inh 51.6
O=C1c2ccccc2C(=O)C1c1ccc2ccccc2n1	Peg3 promoter 53.0, TWEAK Fn14 block 94.9
Cc1nnc(SCC(=O)Nc2ccc(-c3nc4ccccc4s3)cc2)s1	TWEAK Fn14 block 77, TROY signal inh 55
S=C(Nc1cccnc1)Nc1cccc2cnccc12	none
CC1CCCN(C(=O)COC(=O)Cn2cnc3ccccc32)C1 (stereo not given)	none
Cc1ccc(NC(=O)COC(=O)C2=NN(c3ccccc3)C(=O)CC2)c(Br)c1	none
O=C1C=CC(=O)C(CNc2ccc(C(=O)OCc3ccccc3)cc2)=C1	Peg3 promoter 72.3, TWEAK Fn14 block 106.8, MITF TRPM1 inh 65.9
CC1CCN(CCCNS(=O)(=O)c2cc(Br)cc3c2N(C(=O)C2CC2)CC3)CC1	TWEAK Fn14 block 72.6
COc1ccc([C@@H]2C[C@H]3[C@@H](CN2S(=O)(=O)c2ccccc2)C(=O)C[C@@H](c2ccccc2F)N3S(=O)(=O)c2ccc(C)cc2)cc1	none (no result: MITF TRPM1 inh)
CC(=O)c1cccc(NC(=S)NC(=O)c2ccccc2Cl)c1	none
O=C(OCc1ccccc1)N1C=CCC[C@@H]1c1c(Cl)cccc1Br	none (no result: LMP1 NFkB inh, MITF TRPM1 inh)
O=S1(=O)CC(N2CCCC2)CN1C1CCCCC1 (stereo not given)	none (no result: LMP1 NFkB inh, MITF TRPM1 inh)
COc1ccc(-c2csc3ncnc(N4CCN(c5ccccc5OC)CC4)c23)cc1	none
COc1cc2ccccc2cc1C(=O)Nc1sc2c(c1C(N)=O)CCN(C(C)C)C2	Peg3 promoter 100.5
C[C@@H]1CCCCO[C@H](CN(C)C(=O)Nc2ccc3c(c2)OCO3)[C@H](C)CN([C@@H](C)CO)C(=O)c2cc(NS(=O)(=O)c3ccc(Cl)cc3)ccc2O1	none (no result: MITF TRPM1 inh)
Cc1c(C(=O)Nc2ccc(F)cc2)oc2ccc(S(=O)(=O)N3CCC4(CC3)OCCO4)cc12	Peg3 promoter 55, TWEAK Fn14 block 54
COc1ccc(-c2nn(-c3ccccc3)cc2/C=N/NC(=O)c2ccc(Br)o2)cc1	Peg3 promoter 89.6, TWEAK Fn14 block 93.6, MITF TRPM1 inh 62.7, TROY signal inh 75.9
Cc1ccc(-c2nnn(CC(=O)Nc3nnc(C(C)C)s3)n2)cc1	none
O=c1c(Cl)c(Nc2cccc(Cl)c2)cnn1-c1nc2ccccc2s1	TWEAK Fn14 block 62
COc1cc(/C=C2\COC/C(=C\c3cc(OC)c(OC)c(OC)c3)C2=O)cc(OC)c1OC	LMP1 NFkB inh 91, Peg3 promoter 105, HIF-2a block 93, TWEAK Fn14 block 102, MITF TRPM1 inh 92, TROY signal inh 78
COC(=O)CSC1=C(C#N)C(=O)NC(c2ccccc2)S1 (stereo not given)	Peg3 promoter 84.3, MITF TRPM1 inh 74.1
